Reference: PubChem BioAssay AID504766 (The Scripps Research Institute Molecular Screening Center, 2011)
About 3,400 (1%) of roughly 340,000 compounds were called active.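 Rule for the calls: active = inhibition above the mean over all tested compounds plus 3 SD (cut at about 4.2% in these data); inactive = the rest.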 Only a selection was taken, and actives are over-represented in it overall.

These compounds were tested against Nuclear receptor subfamily 0 group B member 1 (Homo sapiens) (UniProt P51843) (assay: relief of DAX1 transcriptional repression – cell-based, HEK293, Gal4-DAX1, luciferase luminescence, primary screen (AID 504766;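 note: 0% = DAX1-transfected cells with DMSO and 100% = empty-vector control cells with DMSO; inhibition shows as a rise in luminescence from relieved DAX1 repression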)). Conditions: HEK293 Gal4-DAX1 luciferase reporter, at 6.75 µM, hits give high values.
Nuclear receptor subfamily 0 group B member 1 (Homo sapiens), sequence (P51843 207-470 limits assumed): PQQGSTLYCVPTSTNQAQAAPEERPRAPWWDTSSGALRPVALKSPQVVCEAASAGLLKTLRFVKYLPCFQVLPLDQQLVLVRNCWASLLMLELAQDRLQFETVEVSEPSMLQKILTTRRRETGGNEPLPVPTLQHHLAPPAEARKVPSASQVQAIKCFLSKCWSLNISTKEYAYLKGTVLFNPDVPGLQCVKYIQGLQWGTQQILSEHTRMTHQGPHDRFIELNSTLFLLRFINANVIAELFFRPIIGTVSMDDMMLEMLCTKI

SMILES	inhibition
CNCC(O)c1cc(F)c(OCc2ccccc2)c(OCc2ccccc2)c1F (stereo not given)	-0.1% (inactive)
CC(=O)OC1C2(CC3N4C(=O)C5(CO)SSC4(CC31O)C(=O)N5C)OC(C)C(C)(C)C2=O (stereo not given)	-6.61% (inactive)
N=c1ccccn1Cc1ccccc1	4.71% (active)
O=C(c1cc(S(=O)(=O)N2CCOCC2)ccc1F)N1CCC2(CC1)OCCO2	0.34% (inactive)
CN(C)c1nc(N(C)C)nc(N(C#N)CCCl)n1	-0.78% (inactive)
O=C(c1cc(-c2ccncc2)nc2ccccc12)N1CCC2(CC1)OCCO2	1.03% (inactive)
O=C(c1ccccc1[N+](=O)[O-])N1CCC2(CC1)OCCO2	5.98% (active)
Fc1ccc(C2N3CCCN23)cc1 (stereo not given)	6.8% (active)
CN(C)CC1CCCCC1OC(=O)c1ccc(Cl)c(Cl)c1 (stereo not given)	1.17% (inactive)
O=C(CCC(=O)N1C[C@H]2C[C@@H](C1)c1cccc(=O)n1C2)NCc1ccccc1C(F)(F)F	0.36% (inactive)
COc1cc2nc(N3CCN(C(=O)[C@@H]4CCCO4)CC3)nc(N)c2cc1OC	-1.49% (inactive)
O=C1NC(=O)C(CCOc2ccccc2)(CCc2ccccc2)C(=O)N1	-0.23% (inactive)
COc1ccc(-c2nn(CCC#N)cc2C(=O)O)cc1	0.78% (inactive)
CCC(C)n1c(O)c(/C=N/Nc2nc3c(c(=O)n(C)c(=O)n3C)n2C)c(=O)[nH]c1=S (stereo not given)	4.71% (active)
Cc1cccc(NC(=O)N2CC3CC(C2)c2cccc(=O)n2C3)c1 (stereo not given)	-0.11% (inactive)
O=C(NCC1=C(c2ccc3ccccc3c2)C[C@@H]2CC[C@H]1N2Cc1ccco1)c1cccs1	0.9% (inactive)
COC(=O)C1=C(c2cccc(OCc3ccccc3)c2)C[C@@H]2CC[C@H]1N2C(=O)NCc1ccc(Br)cc1	-1.05% (inactive)
CC/C(=N\NC(=O)c1ccccc1O)c1c(O)n(Cc2ccccc2)c(=O)[nH]c1=O	4.6% (active)
COC(=O)C1=C(c2ccc3ccccc3c2)C[C@@H]2CC[C@H]1N2C(=O)NCCO	-0.02% (inactive)
CC1C(=O)OC2CCN3CC=C(COC(=O)C(C)(O)C1(C)O)C23 (stereo not given)	6.45% (active)
COC(=O)C1=C(c2ccc(F)cc2F)C[C@@H]2CC[C@H]1N2C(=O)NC1CC1	1.3% (inactive)
Cc1nc2ccccn2c1P(=S)(N1CCCCC1)N1CCCCC1	-0.88% (inactive)
CC(C(=O)Nc1ccc(Cl)cc1Cl)N1CC=C(c2ccccc2)CC1 (stereo not given)	0.95% (inactive)
CN1CCc2cc3c(cc2[C@H]1[C@@H]1OC(=O)c2c1ccc1c2OCO1)OCO3	1.17% (inactive)
CC(=CCOc1ccc2ccc(=O)oc2c1)C1=CC(=O)C(C)(C)O1	-1.41% (inactive)
CCC(=NCc1ccco1)c1c(O)n(Cc2ccccc2)c(=O)[nH]c1=O	-0.6% (inactive)
Cc1ccc(OC(=O)N(C)C[C@@H]2OCc3cnnn3CCCC(=O)N([C@H](C)CO)C[C@@H]2C)cc1	1.2% (inactive)
O=C(N/N=C/c1c(O)n(Cc2ccccc2)c(=O)[nH]c1=O)c1ccccc1	0.57% (inactive)
C[C@]12CC[C@H](O)CC1=C([N+](=O)[O-])CC1C2CC[C@@]2(C)C1CC[C@@H]2O (stereo not given in full)	0.51% (inactive)
C=Cn1ccnc1P(=S)(c1cc(N(CC)CC)ns1)c1nccn1C=C	0.78% (inactive)
